Experimental data: PubChem BioAssay (NCI)
The panel holds about 79,000 compounds, 15% with a hit somewhere; the sample as a whole holds those more often. Active and inactive are the calls of the source. Rule as the data show it: active = growth inhibition above about 70%; inactive = the rest.

Test: NCI Yeast Anticancer Drug Screen. Data for the wt2 strain (AID 169);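 also: 0% = growth of vehicle-treated yeast cultures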
Conditions: S. cerevisiae wt2 strain growth inhibition, stronger effect = higher value
Experimental: Growth inhibition of yeast strains with defined genetic alterations is measured as a screen for potential anti-cancer activity. Selected strains with alterations in DNA damage repair or cell cycle control were exposed to compounds and growth inhibition was measured relative to vehicle treated controls. The strain used in this assay is wt2

CNC(=O)OCc1c(COC(=O)NC)c(-c2ccc(Cl)c(Cl)c2)n2c1SCC2
growth inhibition (at 1.2 µM): -1% (inactive) | growth inhibition (at 3.7 µM): -2% (inactive) | growth inhibition (at 11.0 µM): -2% (inactive) | growth inhibition (at 33.0 µM): -5% (inactive) | growth inhibition (at 100.0 µM): 25% (inactive)

O=[n+]1c2ccccc2n([O-])c2cc(Br)ccc21
growth inhibition (at 1.2 µM): 47% (inactive) | growth inhibition (at 3.7 µM): 69% (inactive) | growth inhibition (at 11.0 µM): 99% (active) | growth inhibition (at 33.0 µM): 100% (active) | growth inhibition (at 100.0 µM): 98% (active)

CC(C)CN(CC(C)C)C(=O)c1ccc(Cl)c(Cl)c1
growth inhibition (at 1.2 µM): -3% (inactive) | growth inhibition (at 3.7 µM): -5% (inactive) | growth inhibition (at 11.0 µM): -5% (inactive) | growth inhibition (at 33.0 µM): 74% (active) | growth inhibition (at 100.0 µM): 99% (active)

NC(=O)c1c([N+](=O)[O-])cc(C(F)(F)F)cc1[N+](=O)[O-]
growth inhibition (at 1.2 µM): 0% (inactive) | growth inhibition (at 3.7 µM): 1% (inactive) | growth inhibition (at 11.0 µM): 3% (inactive) | growth inhibition (at 33.0 µM): 4% (inactive) | growth inhibition (at 100.0 µM): 8% (inactive)

CC(=O)SC(C[N+](=O)[O-])c1ccccc1 (stereo not given)
growth inhibition (at 1.2 µM): -3% (inactive) | growth inhibition (at 3.7 µM): -4% (inactive) | growth inhibition (at 11.0 µM): 14% (inactive) | growth inhibition (at 33.0 µM): 99% (active) | growth inhibition (at 100.0 µM): 99% (active)

Cc1cccc(/C=N/NC(=S)N2CCCC2)n1
growth inhibition (at 1.2 µM): -6% (inactive) | growth inhibition (at 3.7 µM): -8% (inactive) | growth inhibition (at 11.0 µM): 10% (inactive) | growth inhibition (at 33.0 µM): 93% (active) | growth inhibition (at 100.0 µM): 96% (active)

COc1cc(/C=C2\NC(=O)N(/C=C3\C(=O)Oc4ccccc4C3=O)C2=O)ccc1O
growth inhibition (at 1.2 µM): -1% (inactive) | growth inhibition (at 3.7 µM): 0% (inactive) | growth inhibition (at 11.0 µM): 7% (inactive) | growth inhibition (at 33.0 µM): 87% (active) | growth inhibition (at 100.0 µM): 98% (active)

Cc1ccc(Sc2ccccc2N)cc1
growth inhibition (at 1.2 µM): -16% (inactive) | growth inhibition (at 3.7 µM): -2% (inactive) | growth inhibition (at 11.0 µM): -17% (inactive) | growth inhibition (at 33.0 µM): 35% (inactive) | growth inhibition (at 100.0 µM): 98% (active)
